Results: article PMC4336329 (PLoS ONE, 2015)
Among all 310,000 compounds or so, about 14,000 (4.5%) showed an effect of 50% or more. Effects have a minus sign here. This is one part of a sample in which strong results are shown more often than they occur.

Target: human ether-à-go-go-related gene (hERG) potassium channel (human, UniProt Q12809)
Assay: primary screen, population patch clamp on CHO cells stably expressing hERG; higher = less effect of the substance
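Also: peak tail current of the secondary pulse compared with the same well before compound.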

Chain of human ether-à-go-go-related gene (hERG) potassium channel (Q12809 whole entry, looked up): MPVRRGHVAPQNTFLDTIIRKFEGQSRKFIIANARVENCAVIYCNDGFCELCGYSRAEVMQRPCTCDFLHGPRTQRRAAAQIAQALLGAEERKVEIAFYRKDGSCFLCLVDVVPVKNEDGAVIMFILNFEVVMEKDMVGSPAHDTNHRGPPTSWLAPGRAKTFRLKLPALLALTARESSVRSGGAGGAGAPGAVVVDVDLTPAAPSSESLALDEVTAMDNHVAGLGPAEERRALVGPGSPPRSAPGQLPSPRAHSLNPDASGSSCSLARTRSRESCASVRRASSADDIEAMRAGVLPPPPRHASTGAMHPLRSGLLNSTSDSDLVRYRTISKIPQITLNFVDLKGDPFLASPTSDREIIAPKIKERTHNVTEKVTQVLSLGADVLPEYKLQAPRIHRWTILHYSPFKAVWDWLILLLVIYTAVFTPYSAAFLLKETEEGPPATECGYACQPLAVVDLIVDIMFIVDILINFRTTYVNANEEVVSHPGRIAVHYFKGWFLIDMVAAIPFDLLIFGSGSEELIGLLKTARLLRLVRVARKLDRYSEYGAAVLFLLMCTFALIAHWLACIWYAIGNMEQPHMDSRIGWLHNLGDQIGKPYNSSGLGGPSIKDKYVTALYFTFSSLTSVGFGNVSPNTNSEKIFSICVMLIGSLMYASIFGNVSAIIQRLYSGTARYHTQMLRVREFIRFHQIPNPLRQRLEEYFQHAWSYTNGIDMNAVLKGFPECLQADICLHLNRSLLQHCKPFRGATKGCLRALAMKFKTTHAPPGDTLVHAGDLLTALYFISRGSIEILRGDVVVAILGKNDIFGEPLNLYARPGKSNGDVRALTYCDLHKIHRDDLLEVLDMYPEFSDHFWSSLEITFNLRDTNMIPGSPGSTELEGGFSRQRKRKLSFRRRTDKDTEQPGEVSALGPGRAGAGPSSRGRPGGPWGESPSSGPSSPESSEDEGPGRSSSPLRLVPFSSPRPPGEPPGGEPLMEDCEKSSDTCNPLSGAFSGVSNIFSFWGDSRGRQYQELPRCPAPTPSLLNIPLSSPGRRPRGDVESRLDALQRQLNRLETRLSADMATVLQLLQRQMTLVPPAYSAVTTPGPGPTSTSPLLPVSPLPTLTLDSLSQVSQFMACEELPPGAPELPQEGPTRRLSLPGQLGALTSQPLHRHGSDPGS

| Structure (SMILES) | hERG current change (%, negative = inhibition) at 10uM [%] |
| --- | --- |
| NC(=O)COC(=O)c1ccccc1OCc1ccccc1 | 18.3 |
| Cc1n[nH]c(=O)c2c(NC(=O)CSc3nc4ccccc4c(=O)n3-c3ccc(OC(F)F)cc3)oc(C)c12 | -59.2 |
| C(=N\Nc1nc(N2CCCC2)nc(N2CCCC2)n1)/c1cccnc1 | 6.33 |
| Cc1sc2nc(CSc3ccccc3)nc(N3CCOCC3)c2c1C | 2.04 |
| COCCCNC(=O)c1sc2ncnc(N3CCc4ccccc4C3)c2c1C | -23.9 |
| CCC1Nc2ncnc(N3CCN(c4ccccc4)CC3)c2N(Cc2ccc(Cl)cc2)C1=O.O=C(O)C(F)(F)F (stereo not shown) | -17.4 |
| O=C([O-])c1cc(-c2ccccc2)cc(-c2ccccc2)[n+]1Cc1ccccc1 | -10.1 |
| Cc1ccc(C(NC(=O)c2ccccc2S(C)(=O)=O)c2ccccc2)cc1 (stereo not shown) | -30.3 |
| CCC(=O)N1CCN(c2ccccc2NC(=O)Cc2ccccc2)CC1 | -29.1 |
| CCOC(=O)c1[nH]c2ccc(F)cc2c1NC(=O)CN1CCc2cc(OC)c(OC)cc2C1 | -0.0862 |
| Cc1ccc(-c2nc(C#N)c(NCc3ccco3)o2)cc1 | -0.709 |
| COc1ccccc1C(c1nnnn1C(C)C)N1CCN(C(=O)c2ccco2)CC1 (stereo not shown) | 1.24 |
| Br.N=c1n(CC(=O)c2ccc([N+](=O)[O-])cc2)c2ccccc2n1Cc1ccc(Cl)cc1 | -14.3 |
| CC(=O)c1ccc(NC(=S)N(C)C2CCN(C)CC2)cc1 | -4.16 |
| CCN(CC)CCCOC(=O)C(c1ccccc1)c1ccccc1.Cl | -56.5 |
| COc1ccc(-n2c(=O)c3ccccc3n(CC(=O)c3ccccc3)c2=O)cc1OC | -1.32 |
| COCCNC(=S)N1CCN(c2ccc(Cl)cc2)CC1 | -12.9 |
| N#Cc1ccc(S(=O)(=O)N2CCC(N3CCCCC3)CC2)cc1 | -58.3 |
| Cc1ccc(CSCC(=O)Nc2cc(S(=O)(=O)N3CCOCC3)ccc2OC(C)C)cc1 | -30.5 |
| O=[N+]([O-])c1ccc(N2CCN(CCO)CC2)cc1Sc1nc2ccccc2[nH]1 | -12.4 |
| O=C(O)c1ccc(/C=N/Nc2ncc(C(F)(F)F)cc2Cl)cc1 | 3.54 |
| CCN(CC)C(=O)c1n[nH]c(=O)c2ccccc12 | 4 |

| Structure (SMILES) | hERG current change (%, negative = inhibition) at 10uM [%] |
| --- | --- |
| Cc1cccc(OCCCC(=O)NCc2ccco2)c1 | 2.27 |
| CCNc1nc(-c2ccc(OC(F)F)cc2)c(C)s1 | 15.1 |
| Cc1ccc(C(=O)COC(=O)CCC(=O)NC2CCCCC2)cc1C | 14.8 |
| COc1ccc(CN2CCN(Cc3csc(C(C)=O)c3)CC2CCO)c(C)c1C (stereo not shown) | -58.1 |
| Cc1cc(C)cc(OCC(=O)OCC(=O)NCc2ccco2)c1 | 4.8 |
| CC(=O)OCCN(CCCn1c(-c2ccncc2)nc2ccccc21)c1nc(CN2CCCCC2)cs1 | -58.5 |
| CCC(C)(C)n1nnnc1C(c1ccc(OC)c(OC)c1)N1CCN(c2ccc(OC)cc2)CC1.Cl (stereo not shown) | -15.9 |
| CC(c1nccs1)N(C)C(=O)c1ccc(OC2CCN(CCc3ccccc3)CC2)cc1 (stereo not shown) | -51.4 |
| COc1cc(/C=C(/C#N)c2nc3ccccc3[nH]2)ccc1OC(=O)c1ccco1 | -6.24 |
| O=C(COC(=O)c1ccc(F)c(S(=O)(=O)N2CCOCC2)c1)NC1CC1 | -17.4 |
| Cc1ccc2[nH]c(=O)c(CN(CC3COCCO3)C(=O)Nc3ccccc3C)cc2c1 (stereo not shown) | 3.87 |
| C=CCn1c(SCC(=O)Nc2ccc3c(c2)CCC3)nnc1-c1cccs1 | -76.9 |
| CCOC(=O)N1CCC(NC(=O)c2oc3c(C)c(C)ccc3c2C)CC1 | -32.2 |
| FC(F)(F)Oc1ccc(NC2=NCCCS2)cc1 | -24.4 |
| Cc1cccc(N2CCN(C(=S)NCCc3ccccc3)CC2)c1C | -5.03 |
| O=C(c1cc2ccccc2cc1O)N1CCN(c2ccc([N+](=O)[O-])cc2)CC1 | -40.3 |
| C=CCn1c(Cc2cccs2)nnc1SCC(=O)Nc1cc(OC)cc(OC)c1 | -27.8 |
| Cc1ccc(NC(=O)NCCN2CCN(C(=O)Nc3ccc(C)cc3)CC2)cc1 | -36.4 |
| CCCCN(C(=O)c1ccc2c(c1)OCCO2)c1c(N)n(CC(C)C)c(=O)[nH]c1=O | -11.7 |
| CN(C)/C=N/c1nc2nccc(-c3ccc(F)cc3)n2n1 | 13.8 |
| CCn1c(-c2cc(-c3ccc(OC(C)C)cc3)nc3ccccc23)n[nH]c1=S | 2.71 |
| NC(=O)c1cc(-c2csc(NCCc3ccccc3)n2)ccc1O | 6.05 |

| Structure (SMILES) | hERG current change (%, negative = inhibition) at 10uM [%] |
| --- | --- |
| O=S(=O)(NCC(c1cccnc1)N1CCN(c2ccc(F)cc2)CC1)c1cc(F)ccc1F (stereo not shown) | -65.8 |
| N#Cc1ccc(S(=O)(=O)N2CCCN(c3ccc(C(F)(F)F)cn3)CC2)cc1 | -73.9 |
| O=C(NCc1ccncc1)c1ccccc1Nc1ccc(SC(F)F)cc1 | -63.9 |
| CCn1c(SCC(=O)Nc2nccs2)nnc1-c1ccco1 | -10.7 |
| CCC(CC)C(=O)Nc1ccncc1 | 23.9 |
| O=C(C[n+]1ccccc1)Nc1c(Cl)cc(Cl)cc1Cl.[Cl-] | 13.1 |
| NS(=O)(=O)c1ccc(NCc2ccccc2OCc2ccccc2F)cc1 | -2.39 |
| Cc1ccc(OCc2nc(C#N)c(N3CCCCC3)o2)cc1 | -4.24 |
| COc1cc(-c2cc(C(=O)Nc3ccc(S(N)(=O)=O)cc3)c3ccccc3n2)cc(OC)c1OC | 29.2 |
| Cc1cc(O)c(-c2ccno2)cc1Cl | 13 |
| O=C(NCCc1ccccc1)C1CCN(S(=O)(=O)N2CCC3(CC2)OCCO3)CC1 | -0.566 |
| COc1cc(OC)c(NC(=O)c2cncn2-c2ccc(F)cc2)cc1Cl | -19.7 |
| COC(=O)CCC(=O)N1CCCC(C(=O)c2ccc(Cl)cc2C)C1 (stereo not shown) | -5.75 |
| CN(CC(O)COCc1cccs1)C1CCCCC1 (stereo not shown) | -12.1 |
| O=S(=O)(NCc1ccccn1)c1ccc2c(c1)OCCO2 | 10.5 |
| O=C(COC(=O)c1cccnc1Cl)Nc1ccc2c(c1)OCO2 | 2.28 |
| Cl.Fc1ccc(C(OCCN2CCCC2)c2ccc(Br)cc2)cc1 (stereo not shown) | -75.8 |
| C/C(CC(=O)NC(C)C)=N\NC(=O)C(c1ccccc1)c1ccccc1 | 9.95 |
| C=CCc1cc(Cl)ccc1OCCOCCN(C)C.O=C(O)C(=O)O | -51.5 |
| CC(C)NC(=O)CSc1nnc(-c2ccc(C(C)(C)C)cc2)n1C | -7.38 |
| Cc1cc(-c2ccccc2)nc(N2CCN(c3ccccn3)CC2)n1 | 1.11 |
| Cn1c(=O)c2c(ncn2CC(=O)N(Cc2ccccc2)c2ccccn2)n(C)c1=O | -50.7 |

| Structure (SMILES) | hERG current change (%, negative = inhibition) at 10uM [%] |
| --- | --- |
| CCCCc1noc2c1/C(=N\O)CC(c1ccccc1)C2 (stereo not shown) | 7.26 |
| Fc1ccc(-c2csc(-c3ccc(C4SCCS4)cc3)n2)cc1F | 4.89 |
| Cc1c(C#N)c(NC(=O)c2ccccc2)n(Cc2ccccc2)c1C | 2.21 |
| O=C(Nc1nccs1)C1CCN(S(=O)(=O)c2ccc(Cl)c(C(F)(F)F)c2)CC1 | -0.668 |
| O=C(C1COc2ccccc2O1)N1CCCC1 (stereo not shown) | 16.8 |
| Cc1ccc(NC(=S)N(CCCN2CCCC2)Cc2cccn2Cc2ccc(Cl)cc2)cc1 | -22.9 |
| Cc1ccc(-n2c(SCC(=O)NCc3cccs3)nnc2-c2ccoc2C)cc1 | -74.8 |
| COCCn1c(SCC(=O)Nc2ccc(OC)cc2OC)nc2ccccc2c1=O | 10.5 |
| O=C(CSc1nc2[nH]ncc2c(=O)[nH]1)Nc1cccc(Cl)c1 | 4.2 |
| O=C(NCCCN1CCCC1=O)Nc1ccc(Cl)cc1 | 2.13 |
| CC1(C)Cc2c(sc3nc4n(-c5ccccc5)c(=O)c(CCC(=O)O)nn4c(=O)c23)CO1 | 12.9 |
| CCc1nc(NCCC(C)C)c(C#N)c2c1CCCC2 | 23.4 |
| CC(C)N1CCN(Cc2cccc(-c3ccco3)c2)CC1CCO (stereo not shown) | -35.9 |
| Cc1ccc(C(CNC(=O)c2ccc(Br)o2)N2CCN(C)CC2)cc1 (stereo not shown) | -60.4 |
| O=C(Nc1ccc(N2CCCCC2)cc1)c1cccnc1 | 4.6 |
| COC(=O)c1sccc1NC(=O)c1c(-c2ccccc2)noc1C | -26.5 |
| COc1ccc(Nc2nc(-c3cccs3)cs2)c(OC)c1 | 4.09 |
| O=C(CSCc1ccc([N+](=O)[O-])cc1)NC1CC1 | -29.7 |
| COc1ccc(SC[C@H](Cc2ccccc2)N2CC[C@@H](C(C)(C)C)CCC2=O)cc1 | 9.92 |
| O=S(=O)(Nc1nnc(-c2ccccc2)s1)c1ccc(Cl)cc1 | 0.769 |
| Cc1c(/C=N\NC(=O)C2COc3ccc(C(C)(C)C)cc3O2)c2ccccc2n1C (stereo not shown) | 14 |
| CN1CCN(C(=O)c2ccc(CSc3nc4ccncc4n3Cc3ccc(F)cc3)cc2)CC1 | 0.727 |
